# TGFb inhibitor – qHTS for Inhibitors of TGF-b | AID 588855, 2011 | hit rate 1.2% among 410,000 | Potency, µM (doses to about 46.1 µM), for inactives: at the top dose activity, negative = inhibition, most hits filed as inhibitors | HepG2 CAGA-GFP TGF-b/SMAD3 reporter, GFP fluorescence, 18 h; TGF-beta stimulated, 500 pg/mL final; also: potency is read from the fitted curve at half-maximal effect; % is scaled to controls: 0 for no effect and ±100 for the full control effect; nearly all actives have a fitted effect of over 65% in size
#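 Cell-based qHTS in HEPG2 carrying a CAGA-GFP Smad reporter; compounds added before 500 pg/mL final TGF-beta, 18 h incubation at 37 degrees C, GFP fluorescence quantified per cell by imaging cytometry.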
# DRD3 antagonist – qHTS of D3 Dopamine Receptor Antagonist: qHTS; D3R cells, DiscoveRx beta-arrestin luminescence, antagonist mode; hits give low values; AID 652054, 2013; hit rate 2.5% among 360,000; max response, negative = inhibition, %; in the data active = max response below about -50%; inconclusive = no clear call, values can overlap the other calls; also: % is scaled to controls: 0 for no effect and ±100 for the full control effect
# Target sequence (P35462 whole entry, looked up): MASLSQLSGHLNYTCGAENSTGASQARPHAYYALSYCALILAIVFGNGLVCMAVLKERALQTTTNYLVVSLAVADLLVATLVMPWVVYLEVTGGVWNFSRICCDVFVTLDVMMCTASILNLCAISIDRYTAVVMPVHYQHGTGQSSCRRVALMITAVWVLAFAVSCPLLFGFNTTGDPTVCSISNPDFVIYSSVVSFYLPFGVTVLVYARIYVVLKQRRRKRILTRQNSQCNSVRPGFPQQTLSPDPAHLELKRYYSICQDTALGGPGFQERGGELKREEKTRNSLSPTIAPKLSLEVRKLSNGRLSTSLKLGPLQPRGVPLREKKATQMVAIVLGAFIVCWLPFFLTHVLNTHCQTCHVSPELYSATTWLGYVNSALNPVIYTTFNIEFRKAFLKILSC
#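 Cells expressing the human receptor were seeded at 1500 cells/well, incubated overnight at 37 degrees C in 5% CO2, then exposed to library compounds with dopamine controls for 90 minutes at 37 degrees C before luminescent detection.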
# DRD3 agonist – qHTS of D3 Dopamine Receptor Agonist: qHTS. hit rate 0.58% among 410,000. D(3) dopamine receptor (Homo sapiens), P35462. max activation, %. D3R DiscoveRx beta-arrestin cells, luminescence, 90 min; in the data active = max activation above about 30%; also: 0% is about no effect
#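 Agonist-mode cell screen: cells plated at 1500/well and incubated overnight at 37 °C, then exposed to library compounds for 90 min at 37 °C. Detection reagent was added for 30–60 min at room temperature, and luminescence was read.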
# HepG2 tox – qHTS for Inhibitors of TGF-b: Cytotox Counterscreen; HepG2 CAGA-GFP viability, ATP luminescence, 18 h; Potency, µM (series often up to 46.1 µM), for inactives: top-dose activity change, negative = cytotoxicity, hits mostly cytotoxic; hit rate 0.76% among 410,000; also: potency is read from the fitted curve at half-maximal effect
#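 HepG2 CAGA-GFP cells (1000/well, DMEM with 1% FBS) received compound, then TGF-beta at 500 pg/mL final, and were incubated 18 hours at 37 degrees C. Viability was read by CellTiter-Glo luminescence. Media-only wells were set as complete cell-killing and DMSO as no toxicity.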
# S2 tox – Viability Counterscreen for Primary qHTS for Inhibitors of ATXN expression | S2 cells (HEK-293 line with an ATXN2-luciferase reporter) viability, CellTiter-Fluor protease fluorescence, 24 h | Potency, µM (titrated, usually from 56.7 µM), actives largely listed as cytotoxic | hit rate 0.49% among 400,000 | AID 651635, 2014; also: potency is read from the fitted curve at half-maximal effect; nearly all actives have a fitted effect of over 40% in size
# ATXN2 expr inh – Primary qHTS for Inhibitors of ATXN expression | HEK-293 ATXN2-luciferase reporter, luminescence, 24 h | Potency, µM (doses to about 57 µM), without a hit: top-dose activity change, negative = inhibition, actives largely listed as inhibitors | hit rate 0.72% among 360,000; also: potency is read from the fitted curve at half-maximal effect; % is scaled to controls: 0 for no effect and ±100 for the full control effect; nearly all actives have a fitted effect of over 55% in size
#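 ATXN2-luciferase reporter cells (luciferase flanked by upstream and downstream ATXN2 gene portions) were treated 24 h at 37 °C with compounds at up to 57 uM. SteadyGlo luminescence gave expression; GF-AFC fluorescence gave viability.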
# An asterisk follows results filed as active; i = inactive; ? = inconclusive; · = no result shown; ! = a repeat was not active; [ ] = another dose, or the depositor's remark. Only some compounds are listed: those with a hit (about 4.8% of all), similar ones and a draw of the others. Unless noted, calls follow the shape of the dose curve; as a rule, active = well fitted curve in the direction sought with a large enough effect; inconclusive = small, poorly fitted or top-dose-only effect, or another doubt; inactive = no such curve, though single readings can be large; an effect the other way counts as inactive or inconclusive.
SMILES,TGFb inhibitor,DRD3 antagonist,DRD3 agonist,HepG2 tox,S2 tox,ATXN2 expr inh
Cc1ccsc1/C=N/Nc1nc(=O)[nH]nc1C,?,-16,1,11µM*,i,?
COC(=O)c1cc(Cl)c(NC(=O)c2cc(OC)c(OC)c(OC)c2)cc1OC,8%,33,41*,-1%,i,3%
Nc1nonc1-c1nc2ccccc2n1Cc1c(Cl)cccc1Cl,3%,·,17,-18%,?,13%
CCCn1c(=O)c(C(=O)Nc2cccc(C)n2)c(O)c2ccccc21,2%,0,0,-4%,i,24%
COc1ccccc1CCn1cnc(C)c1CC(C)C,·,-78*,-18,·,?,0%
Cc1c(C(=O)N2CCOc3ccccc3C2)sc2ncnc(NCCCN3CCOCC3)c12,·,·,·,·,i,·
O=c1cc(-c2c(F)c(F)c(F)c(F)c2F)oc2ccccc12,-5%,-67*,-22,-61%,?,22µM*
COc1ccccc1CN1CCN(C(=O)c2ccco2)CC1,-13%,19,32*,19%,i,-18%
CC[C@@H](C)[C@@H](N)C1=N[C@H](C(=O)N[C@@H](CC(C)C)C(=O)N[C@@H](CCC(=O)O)C(=O)N[C@@H](C(=O)N[C@@H]2CCCCNC(=O)[C@@H](CC(N)=O)NC(=O)[C@@H](CC(=O)O)NC(=O)[C@@H](Cc3cnc[nH]3)NC(=O)[C@@H](Cc3ccccc3)NC(=O)[C@@H]([C@H](C)CC)NC(=O)[C@@H](CCCN)NC2=O)[C@@H](C)CC)CS1,·,·,16,·,?,·
CC=C1NC(=O)[C@H]2CSSCCC=C[C@H](CC(=O)N[C@H](C(C)C)C(=O)N2)OC(=O)[C@H](C(C)C)NC1=O,·,·,·,·,·,5%
O=C(N/N=C/c1c(O)ccc2ccccc12)Nc1ccccc1,15%,-57*,-15,-10%,i,·
Cc1ccc([N+](=O)[O-])cc1NC(=O)CCc1ccccc1,12%,-9,-6,10%,i,-15%[11.3 µM]
CO[C@H]1[C@H](NC(=O)c2ccsc2)c2ccccc2C12CCN(Cc1c(O)ccc3ccccc13)CC2,·,·,·,·,i,·
COc1ccc(/C=C/c2ccc3cccc(O)c3n2)c(OC)c1OC,?,0,-26,-51%,i,·
COc1ccccc1N1CCN(CC(O)COc2ccc3c(C)cc(=O)oc3c2)CC1 (stereo not given),-9%,-77*,-22,-21%,?,1%
O=C(Nc1ccccc1)N(Cc1cccs1)c1ccc(F)cc1,-11%,·,-14,5%,·,·
COc1ccc(C)c2sc(N(CCN(C)C)C(=O)/C=C/c3cccs3)nc12,?,-55*,-18,11µM*,?,?
C[C@@H]1[C@H](c2ccccc2)OCCS(=O)(=O)N1Cc1ccccc1F,-35%,·,·,-20%,·,·
Cc1c(F)cccc1Cn1cnc2c(cnn2C(C)(C)C)c1=O,-18%,·,·,-21%,·,·
Cc1ccccc1N1CCN(CCC(=O)Nc2ccc(F)cc2)CC1,-4%,-84*,10,-20%,i,·
Cc1ccccc1C(=O)N1CCN(c2ccc(NC(=O)c3ccco3)cc2Cl)CC1,?,5,0,-20%,?,32µM*
Cc1nc2ccc(CN(C)c3ccc(C(=O)N[C@@H](CCC(=O)O)C(=O)O)s3)cc2c(=O)[nH]1,·,·,-9,·,i,0.1µM*
Cc1noc(C)c1S(=O)(=O)N1CCCC(C(=O)NCCc2ccc(Cl)cc2)C1 (stereo not given),7%,-72*,1,2%,i,5%
COc1cc(/C=C/c2ccc3cccc(O)c3n2)cc(OC)c1OC,?,-64*,-27,-13%,?,16µM*
Cc1oc(-c2ccc(Cl)cc2)nc1CN1CCC(C(=O)N2CCc3ccccc3C2)CC1,-2%,-70*,-12,-14%,i,-20%
SMILES,TGFb inhibitor,DRD3 antagonist,DRD3 agonist,HepG2 tox,S2 tox,ATXN2 expr inh
COc1ccc(C(CCN2CCN(c3ccccc3)CC2)c2c(O)cc(OC)cc2OC)cc1 (stereo not given),?,-112*,-65,-13%,i,1%
CCn1ccc(C(=O)Nc2ccccc2Cl)n1,8%,-96*,-10,8%,i,·
COc1ccc(C(C)(NC(C)=O)c2nc(-c3ccccc3OC)cs2)cc1 (stereo not given),8%,-88*,-4,-23%,i,-22%
CCN1CCN(C(=O)c2ccc(Sc3ccccc3Cl)c([N+](=O)[O-])c2)CC1,-17%,?,-8,-13%,i,-8%
Cc1cccc(CNC(=O)CCCn2c(=O)c3cccn3c3ccc(F)cc32)c1,-18%,·,-7,4%,·,·
COc1cc(CN2CCN(C(O)(c3ccccc3)c3ccccc3)CC2)cc(OC)c1OC,-19%,-72*,-23,-29%,i,3%
Cc1ccc(NC(=O)c2nc(S(=O)(=O)Cc3ccccc3F)ncc2Cl)cc1C,?,·,·,-59%,·,·
COc1ccccc1N1CCN(C(=O)CCC(=O)N2CCN(c3ccc(F)cc3)CC2)CC1,?,11,8,-18%,i,-32%
CCCCCCn1c(CN2CCN(Cc3ccccc3)CC2)nc2c1c(=O)n(C)c(=O)n2C,-1%,-52*,-1,-1%,?,-26%
C[C@H](CO)N1C[C@H](C)[C@@H](CN(C)S(=O)(=O)c2cn(C)cn2)Oc2ccc(NS(=O)(=O)c3ccccc3)cc2C1=O,1%,7,35*,-4%,i,3%
COc1cc(C(C[N+](=O)[O-])c2c(N)n(C)c(=O)n(C)c2=O)ccc1O (stereo not given),?,11,5,-41%,?,?
CC(C)C(=O)N(Cc1ccc(F)cc1)Cc1nc2ccccc2c(=O)[nH]1,-2%,-23,-5,20µM*,i,-6%
COc1cccc(/C=N/NC(=O)CNC(=O)COc2ccccc2)c1O,?,5,25,-4%,?,·
CCCCC(O)/C=C(C)/C=C/C=C/C(=O)N1CCCC1=O (stereo not given),·,·,·,·,i,15%
CCOC(=O)c1cc(-c2ccc(OC)cc2)n(CCC(=O)NC2CCCCC2)c1C,?,·,-18,-16%,·,·
CC1(C)C2CCC1(CS(=O)(=O)N1CCOCC1)C(=O)C2 (stereo not given),29%,15,36*,1%,i,5%
Cc1cc(C)c(C(CC(=O)c2cccs2)C(C#N)C#N)c(C)c1 (stereo not given),18µM*,3,4,13µM*,·,?
CCN1CCN(C/C(C)=C/c2ccccc2)CC1,?,?,-19,-4%,i,21%
CCOC(=O)C1(C)CCCCCN1C(=O)/C=C/c1ccccc1 (stereo not given),17%,19,3,1µM*,i,-7%

# Screens from PubChem.
